# Test results reported in PubChem BioAssay.
# Values joined by “and” are separate entries in the source; they are usually repeats but may differ in a detail not shown here. Equal values may be shown once. Results filed as inconclusive are left out. Active and inactive are the calls of the source.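 The calls were made as follows, unless noted: active = normalized viability below 100% at a tested concentration; inactive = the rest.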
# Tests used:
# [1] = compounds altering circadian rhythm period length – cell-based, LOPAC library, luminescence reporter (AID 2774; call rule not given here;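 also: values are relative to mean of DMSO wells on each plate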); details: circadian reporter cells, at 7 µM, actives lie on both sides
# [2] = test system: Hepatitis C virus NS3 helicase; assay: blockers of NS3h binding to ssDNA – biochemical, fluorescence polarization, LOPAC1280 library, primary screen (AID 687035; in the data active = inhibition above about 37%); details: Purified HCV NS3 helicase, Cy5-dT15 ssDNA binding fluorescence polarization; stronger effect = higher value; concentration not given here
# [3] = compounds altering Cy5-DNA-NS3h complex signal – biochemical, LOPAC1280, artefact control for HCV NS3 helicase inhibitor project (AID 687037; call rule not given here); details: Cy5-DNA-NS3h complex fluorescence interference counterscreen
# [4] = test system: Aerobactin synthetase IucA (Klebsiella pneumoniae); assay: inhibition of K. pneumoniae IucA enzyme – biochemical, Tocris library, absorbance (AID 1345561; call rule not given here;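 also: 100% = enzyme without compound and 0% = no enzyme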); details: purified IucA enzyme assay, absorbance (OD) read-out; stronger effect = lower value;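 tested at 8 µM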
# [5] = JHH-DIPG-1 glioma cell viability, MIPE5.0 library, CellTiter-Glo luminescence, qHTS (AID 1347067; cut-off not given, nearly all actives have AC50 up to about 26 µM;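 also: cells exposed to compound for 48 hours before readout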); details: JHH-DIPG-1 glioma viability, CellTiter-Glo ATP luminescence
# [6] = viability loss with induced miR-34 in A549 – imaging, A549 dox-inducible miR-34, nuclei and caspase counts, primary screen (AID 1347080;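 active = compounds whose cell count with miR-34 switched on is under 0.7 times the count with it off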); details: A549 miR-34 inducible, Hoechst nuclei count, 48 h
# [7] = compounds altering HSF1 focus formation in cells – imaging, Selleck Cancer Library (AID 1347162; in the data active = plate-normalised HSF1 focus index below about 0.46); details: human cells, HSF1 nuclear foci imaging, at 10 µM; SSMD: measured here: HSF1 foci SSMD mean; cell count: measured here: cell number; plate-normalised HSF1 focus index: stronger effect = lower value
# [8] = blockers of cellular phospholipid synthesis – cell-based, LOPAC library, screen 4, primary screen (AID 1347384; call rule not given here); details: animal cells, phospholipid biosynthesis inhibition screen; at 10 µM
# [9] = galactose survival enhancers in mitochondrial complex I cybrids – cell-based, galactose medium, ATP luminescence, primary screen (AID 1645843;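 active = z-score of at least 1.8 in each of two replicates, scored against plate mean and spread of sample wells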;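 also: positive z means more ATP and so rescue of galactose-driven cybrid death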); details: complex I mutant cybrid cells, 72 h, stronger effect = higher value
# [10] = P. berghei load reduction in hepatocytes – cell-based, HepG2, luciferase luminescence, HepG2 viability, primary screen (AID 624349; in the data active = parasite load remaining mostly below about 12%, no sharp cut-off; inactive = mostly above about 10%;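 also: 100% = mean of DMSO negative control wells on the same plate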); details: P. berghei liver stage in HepG2, luciferase luminescence, concentration not given here; parasite load remaining: stronger effect = lower value; viability: measured here: HepG2 viability without parasites
# [11] = viability loss in pontine glioma line – cell-based, JHH-DIPG-1, MIPE4.0, CellTiter-Glo, qHTS, dose response (AID 1347062; cut-off not given, nearly all actives have AC50 up to about 27 µM); details: JHH-DIPG-1 viability, CellTiter-Glo ATP luminescence
# [12] = viability loss in pontine glioma line – cell-based, SU-DIPG-XIII, MIPE5.0, CellTiter-Glo, qHTS, dose response (AID 1347064; cut-off not given, nearly all actives have AC50 up to about 23 µM;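 also: cells exposed to compound for 48 hours before the viability read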); details: CellTiter-Glo ATP luminescence
# [13] = growth inhibition of DIPG cells – cell-based, MIPE4.0 library, CellTiter-Glo luminescence, qHTS (AID 1347066; cut-off not given, nearly all actives have AC50 up to about 30 µM;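 also: cells exposed to compound for 48 hours before readout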); details: SU-DIPG-VI viability, CellTiter-Glo ATP luminescence
# [14] = growth inhibition of DIPG cells – cell-based, MIPE5.0 library, qHTS (AID 1347068; cut-off not given, nearly all actives have IC50 up to about 30 µM); details: SU-DIPG-XXV viability
# [15] = viability loss in pontine glioma line – cell-based, SU-DIPG-IV, MIPE4.0, CellTiter-Glo, qHTS, dose response (AID 1347063; cut-off not given, nearly all actives have AC50 up to about 30 µM;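 also: compound exposure lasted 48 hours before the viability readout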); details: CellTiter-Glo ATP luminescence
# [16] = MELAS cybrid and Rieske KO viability enhancers – cell-based, MELAS cybrids, Rieske KO mouse fibroblasts, CellTiter-Glo, primary screen (AID 1508586;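 active = mean z-score across replicates of 1.96 or higher in either the MELAS or the Rieske mutant cell line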;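 also: z relative to plate mean and SD of compound and empty wells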); details: low glucose
# [17] = drug combination growth inhibition, ovarian cancer – cell-based, oncology-focused library, rucaparib conditional, profiling panel (AID 1508598); details: patient-derived ovarian cancer cells, CellTiter-Glo viability, 144 h, stronger effect = lower value
# [18] = stronger effect = lower value, cell number ratio, induced over uninduced
# [19] = measured here: relative caspase fold change +Dox/-Dox
# [20] = measured here: total cells with miR-34 induction, stronger effect = lower value
# [21] = measured here: total cells without miR-34 induction
compound,measurement,setting,value
COc1cc2c(cc1O)CC[C@@H]1[C@@H]2CC[C@]2(C)[C@@H](O)CC[C@@H]12,period change,[1],-1.4 h (active)
same,inhibition,[2],-1% (inactive)
same,fluorescence ratio (interference),[3],1 (inactive)
same,remaining activity,[4],112% (inactive)
same,AC50,[5],3.72 µM (active)
same,fold change,[6]; [18],1.15 (inactive) and 1.13 (inactive)
same,fold change,[6]; [19],0.815 and 0.616
same,cell count,[6]; [20],2600 and 1620
same,cell count,[6]; [21],2270 and 1440
same,SSMD,[7],1.78
same,cell count,[7],7300
same,plate-normalised HSF1 focus index,[7],1.07 (inactive)
same,outcome,[8],inactive
same,z-score,[9],0.06 (inactive) and 0.18 (inactive)
NC(=O)c1ccc(-c2nc(-c3ccc4c(c3)OCCO4)c(-c3ccccn3)[nH]2)cc1,parasite load remaining,[10],23.5% (inactive)
same,viability,[10],94.8%
same,remaining activity,[4],105% (inactive)
same,outcome,[11],inactive
same,AC50,[12],13.2 µM (active)
same,outcome,[13],inactive
same,AC50,[5],20.9 µM (active)
same,outcome,[14],inactive
same,fold change,[6]; [18],0.947 (inactive) and 0.907 (inactive)
same,fold change,[6]; [19],1.17 and 1.19
same,cell count,[6]; [20],6010 and 7770
same,cell count,[6]; [21],6350 and 8570
same,SSMD,[7],3.6
same,cell count,[7],7030
same,plate-normalised HSF1 focus index,[7],1.22 (inactive)
same,z-score,[9],-0.34 (inactive)
O=C(O)Cc1cccc(OCCCN(Cc2cccc(C(F)(F)F)c2Cl)CC(c2ccccc2)c2ccccc2)c1,remaining activity,[4],110% (inactive)
same,outcome,[11],inactive
same,AC50,[15],20.9 µM (active)
same,fold change,[6]; [18],0.882 (inactive) and 1.33 (inactive)
same,fold change,[6]; [19],0.748 and 1.3
same,cell count,[6]; [20],7570 and 3160
same,cell count,[6]; [21],8580 and 2370
same,SSMD,[7],0.414
same,cell count,[7],6290
same,plate-normalised HSF1 focus index,[7],1.02 (inactive)
same,z-score,"[16]; MELAS cybrid survival, CellTiter-Glo 48 h, stronger effect = higher value",-0.168 (inactive)
same,z-score,"[16]; Rieske KO mouse fibroblast survival, CellTiter-Glo 72 h",-0.731
same,viability,"[17]; at 0.000305 µM, OCI-C5x cells, with rucaparib 10 µM, 100% = cells with rucaparib alone",118% (inactive)
same,viability,"[17]; at 0.000305 µM, OCI-C5x cells, without rucaparib",117% (inactive)
same,viability,"[17]; at 0.000305 µM, OCI-P5x cells, with rucaparib 20 µM, 100% = cells with rucaparib alone",107% (inactive)
same,viability,"[17]; at 0.000305 µM, OCI-P5x cells, without rucaparib",111% (inactive)
same,viability,"[17]; at 0.00122 µM, OCI-C5x cells, with rucaparib 10 µM, 100% = cells with rucaparib alone",118% (inactive)
same,viability,"[17]; at 0.00122 µM, OCI-C5x cells, without rucaparib",129% (inactive)
same,viability,"[17]; at 0.00122 µM, OCI-P5x cells, with rucaparib 20 µM, 100% = cells with rucaparib alone",108% (inactive)
same,viability,"[17]; at 0.00122 µM, OCI-P5x cells, without rucaparib",95.8% (active)
same,viability,"[17]; at 0.00488 µM, OCI-C5x cells, with rucaparib 10 µM, 100% = cells with rucaparib alone",115% (inactive)
same,viability,"[17]; at 0.00488 µM, OCI-C5x cells, without rucaparib",125% (inactive)
same,viability,"[17]; at 0.00488 µM, OCI-P5x cells, with rucaparib 20 µM, 100% = cells with rucaparib alone",106% (inactive)
same,viability,"[17]; at 0.00488 µM, OCI-P5x cells, without rucaparib",108% (inactive)
same,viability,"[17]; at 0.0195 µM, OCI-C5x cells, with rucaparib 10 µM, 100% = cells with rucaparib alone",113% (inactive)
same,viability,"[17]; at 0.0195 µM, OCI-C5x cells, without rucaparib",125% (inactive)
same,viability,"[17]; at 0.0195 µM, OCI-P5x cells, with rucaparib 20 µM, 100% = cells with rucaparib alone",101% (inactive)
same,viability,"[17]; at 0.0195 µM, OCI-P5x cells, without rucaparib",105% (inactive)
same,viability,"[17]; at 0.0781 µM, OCI-C5x cells, with rucaparib 10 µM, 100% = cells with rucaparib alone",114% (inactive)
same,viability,"[17]; at 0.0781 µM, OCI-C5x cells, without rucaparib",123% (inactive)
same,viability,"[17]; at 0.0781 µM, OCI-P5x cells, with rucaparib 20 µM, 100% = cells with rucaparib alone",109% (inactive)
same,viability,"[17]; at 0.0781 µM, OCI-P5x cells, without rucaparib",103% (inactive)
same,viability,"[17]; at 0.313 µM, OCI-C5x cells, with rucaparib 10 µM, 100% = cells with rucaparib alone",114% (inactive)
same,viability,"[17]; at 0.313 µM, OCI-C5x cells, without rucaparib",119% (inactive)
same,viability,"[17]; at 0.313 µM, OCI-P5x cells, with rucaparib 20 µM, 100% = cells with rucaparib alone",93.8% (active)
same,viability,"[17]; at 0.313 µM, OCI-P5x cells, without rucaparib",96.5% (active)
same,viability,"[17]; at 1.25 µM, OCI-C5x cells, with rucaparib 10 µM, 100% = cells with rucaparib alone",111% (inactive)
same,viability,"[17]; at 1.25 µM, OCI-C5x cells, without rucaparib",114% (inactive)
same,viability,"[17]; at 1.25 µM, OCI-P5x cells, with rucaparib 20 µM, 100% = cells with rucaparib alone",96.5% (active)
same,viability,"[17]; at 1.25 µM, OCI-P5x cells, without rucaparib",92.3% (active)
same,viability,"[17]; at 5 µM, OCI-C5x cells, with rucaparib 10 µM, 100% = cells with rucaparib alone",92.1% (active)
same,viability,"[17]; at 5 µM, OCI-C5x cells, without rucaparib",100% (inactive)
same,viability,"[17]; at 5 µM, OCI-P5x cells, with rucaparib 20 µM, 100% = cells with rucaparib alone",43.4% (active)
same,viability,"[17]; at 5 µM, OCI-P5x cells, without rucaparib",87.5% (active)
same,z-score,[9],-0.7 (inactive)
